Screening data deposited in PubChem by National Center for Advancing Translational Sciences (NCATS).
SMN2 splice up – qHTS Assay for Enhancers of SMN2 Splice Variant Expression. Potency, µM (highest dose often 46.1 µM), for inactives: top-dose activity change, positive = activation, most hits filed as activators. HEK293 SMN2-luciferase splicing reporter, luminescence, 30-36 h. hit rate 2.8% among 210,000; further: % of control where 0% means no effect; nearly all actives have a fitted effect of over 55% in size
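HEK293 cells carry an SMN2 […]–luciferase reporter in which exon 7 inclusion puts luciferase in frame. Cells were plated 10-12 h before compound addition, then incubated 30-36 h at 37C. ONE-Glo luminescence was read; sodium butyrate at 4.5 mM final served as control.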
FLuc counter – qHTS profiling assay for firefly luciferase inhibitor/activator using purifed enzyme and Km concentrations of substrates (counterscreen for miR-21 project); Luciferin 4-monooxygenase (Photinus pyralis), P08659; purified FLuc, Km substrates, luminescence inhibition; Potency, µM (top dose mostly 57.5 µM), inactives show top-dose activity change, negative = inhibition, hits mostly inhibitors; hit rate 6.9% among 360,000; AID 588342, 2011;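 further: plate controls were vehicle for no effect and reference inhibitor for full effect; nearly all actives have a fitted effect of over 55% in size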
Target sequence (P08659 whole entry, looked up): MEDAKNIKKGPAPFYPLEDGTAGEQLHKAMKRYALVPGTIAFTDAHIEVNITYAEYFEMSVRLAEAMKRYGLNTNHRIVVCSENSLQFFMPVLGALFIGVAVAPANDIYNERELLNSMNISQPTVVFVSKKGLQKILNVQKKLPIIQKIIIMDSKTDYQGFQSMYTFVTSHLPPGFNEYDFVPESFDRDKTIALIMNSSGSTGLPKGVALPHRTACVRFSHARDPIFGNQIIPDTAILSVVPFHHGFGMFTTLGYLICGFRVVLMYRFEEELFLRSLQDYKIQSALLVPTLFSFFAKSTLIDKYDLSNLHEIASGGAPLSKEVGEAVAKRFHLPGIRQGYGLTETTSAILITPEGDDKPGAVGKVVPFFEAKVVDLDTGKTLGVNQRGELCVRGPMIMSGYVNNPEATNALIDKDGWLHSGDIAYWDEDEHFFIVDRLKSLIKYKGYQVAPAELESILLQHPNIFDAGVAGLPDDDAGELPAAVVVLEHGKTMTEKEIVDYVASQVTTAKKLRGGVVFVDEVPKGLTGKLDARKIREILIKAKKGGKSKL
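Purified P. pyralis luciferase (10nM final) with 10uM D-luciferin and 10uM ATP (Km levels) in 50mM Tris acetate pH 7.5, 10mM Mg acetate, 0.01% Tween-20, 0.05% BSA; qHTS 6-point titration, ~60 µM downward; luminescence read.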
ELG1 repair inh – qHTS screen for small molecules that inhibit ELG1-dependent DNA repair in human embryonic kidney (HEK293T) cells expressing luciferase-tagged ELG1; Potency, µM (doses to about 46.1 µM), for the others: at the highest dose activity change, negative = inhibition, most hits filed as inhibitors; hit rate 2.3% among 330,000; HEK293T ELG1-luciferase reporter, luminescence, 16 h; DNA damage induced by 5-fluorouridine; further: on the % scale 0 is the no-effect control and ±100 the full control effect; nearly all actives have a fitted effect of over 55% in size
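Quantitative HTS, concentration-response format. 2,000 cells/well co-treated with 5-fluorouridine and compound, 16 hr in 5% CO2 at 37 °C; ONE-Glo luminescence read after 30 min.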
Rab9 promoter act – qHTS Assay for Rab9 Promoter Activators | AID 485297, 2010 | Huh7 Rab9 promoter-luciferase reporter, luminescence, 24 h | hit rate 2.8% among 320,000 | Potency, µM (doses to about 9.22 µM), without a hit: at the highest dose activation, negative = inhibition, most hits filed as activators; further: % of control where 0% means no effect; nearly all actives have a fitted effect of over 60% in size
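Huh7 reporter line, Rab9 promoter upstream of luciferase. Compound exposure 24 h at 37 °C in reduced-serum medium with 10% FBS. Read-out: luminescence.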
NPC1 prom act – qHTS Assay for NPC1 Promoter Activators; Huh7 NPC1 promoter luciferase reporter, 24 h; Potency, µM (titrated, usually from 9.22 µM), for inactives: at the top dose activation, usual class: activators; AID 485313, 2010; hit rate 2.4% among 320,000; further: % of control where 0% means no effect; nearly all actives have a fitted effect of over 60% in size
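Luminescence read-out of NPC1 promoter-driven luciferase in stably transfected Huh7 cells; compounds delivered in DMSO and left 24 h at 37C, 5% CO2, qHTS titration format.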
ELG1 genotoxic – qHTS screen for small molecules that induce genotoxicity in human embryonic kidney (HEK293T) cells expressing luciferase-tagged ELG1. hit rate 1.3% among 330,000. Potency, µM (series often up to 46 µM), without a hit: at the highest dose activity change, positive = activation, most hits filed as activators. HEK293T ELG1-luciferase reporter, luminescence, 16 h. AID 504466, 2011; further: % of control where 0% means no effect; nearly all actives have a fitted effect of over 60% in size
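Genotoxicity was scored as increased ELG1-luciferase reporter signal, measured by ONE-Glo luminescence (30 min, room temperature). Compound or vehicle exposure of the HEK293T reporter cells lasted 16 hr at 37°C.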
* marks the source's active call; other numbers are inactive results; u = inconclusive; x = no result given; [ ] = remark or other dose. Hits are enriched below; roughly 9.3% of the tested compounds scored in any of these assays. The call rests on the fitted dose curve; in most records, active means well fitted curve in the direction sought with a large enough effect; inconclusive means small, poorly fitted or top-dose-only effect, or another doubt; inactive means no such curve, though single readings can be large; an effect the other way counts as inactive or inconclusive. Potency means the concentration at half of the fitted maximal effect.

SMILES	SMN2 splice up	FLuc counter	ELG1 repair inh	Rab9 promoter act	NPC1 prom act	ELG1 genotoxic
COc1ccc(NC(=O)c2cc(-c3ccc(OC)c(OC)c3)on2)cc1OC	3%	0%	13%	11%	-1%	2%
COc1ccc(-c2cc(C(=O)NC3=NCCS3)c3ccccc3n2)cc1OC	5%	9.5µM*	16µM*	u	13%	-6%
O=C(NC(=S)NNC(=O)c1ccccc1O)c1ccc(F)cc1	x	27µM*	2%	3%	0%	2%
Oc1csc(Cc2nc(-c3ccc(-c4ccccc4)cc3)cs2)n1	4%	u	u	u	u	11%
COc1ccc(-c2cc3ccccc3oc2=O)cc1NC(=O)c1cccnc1	-5%	11µM*	0%	7%	-6%	-4%
CCOC(=O)Cc1csc(NC(=O)c2cc3ccccc3o2)n1	1%	11µM*	u	u	u	7%
COCc1ccc(C(=O)Nc2ccccc2C(=O)NCc2cccnc2)cc1	x	u	6%	1%	-6%	1%
COc1ccc(C(=O)NCc2nnc(SCC(=O)NO)n2Cc2ccccc2)cc1	x	5%	0%	-7%	-1%	2%
Nc1ccccc1Nc1cc(-c2cccc(Cl)c2)nn1-c1ccccc1	12%	27µM*	u	3%	6%	1%
COCCSc1ccccc1C(=O)N1CCC(Cc2ccccc2)CC1	-17%	0%	23µM*	-3%	3%	-12%
O=C(Nc1ccn(-c2ccccc2)n1)c1ccc(Cl)cc1	7%[1.84 µM]	13µM*	u	16%	13%	10%
O=C(NCCOc1ccccc1)c1ccccc1SCC(=O)N1CCCC1	x	-1%	3%	-6%	1%	0%
CCOc1cc(/C=C/c2ccc3cccc([N+](=O)[O-])c3n2)ccc1OCC(=O)N(C)C	-26%	u	16µM*	-12%	-3%	-17%
C/C(=N\NC(=O)c1nn(C)c(C)c1Br)c1cccc(NC(=O)c2ccoc2C)c1	9%	2.4µM*	u	u	26%	16%
COc1ccc(NC(=O)Cc2ccc(-c3ccccc3)cc2)cn1	-21%	1%	u	-15%	-35%	-8%
Cc1c(-c2nc(-c3cccnc3)no2)cccc1[N+](=O)[O-]	21%	u	u	16%	30%	u
O=C(Nc1cc2c3c(c1)CC(=O)N3CCC2)C1CC1	x	8%	u	0%	0%	u
COc1cccc(Nc2nnc(SCN3C(=O)c4ccccc4C3=O)s2)c1	28%	5%	u	-1%	1%	9%
O=C(Nc1cccc(C(F)(F)F)c1)Nc1ccc2[nH]c(=O)[nH]c2c1	x	5%	2%	-5%	1%	1%
CCc1cccc(-n2c(=O)c3cccnc3n2CC(=O)NCc2ccccc2Cl)c1	x	0%	x	x	x	x
COc1ccc(NC(=O)Cn2ccn(-c3ccc(C)c(C)c3)c(=O)c2=O)cc1Cl	x	-19%	x	x	x	x
CC(=O)c1cccc(NC(=O)c2c(C)nn(-c3ccccc3)c2Cl)c1	-6%	u	u	11%	21%	-5%
Cc1cc(C(=O)NCc2ccco2)sc1C	x	-11%	u	1%	1%	-1%
C/C(=N\Nc1ccc(Cl)c(C(=O)O)c1)c1ccccn1	x	-18%	u	9%	16%	10%
O=C(NCCN1CCOCC1)c1cc(-c2ccccc2Cl)on1	x	u	u	-8%	-2%	9%
SMILES	SMN2 splice up	FLuc counter	ELG1 repair inh	Rab9 promoter act	NPC1 prom act	ELG1 genotoxic
COc1ccc(Cn2ccc3nc(C)c(C(=O)Nc4ccc(OC)cc4)cc3c2=O)cc1	x	-3%	x	x	x	x
Cc1ccc(CN2CCN(C(=O)CC(C)C)CC2)cc1	x	-8%	-18%	-3%	5%	-7%
CCOc1ccccc1/C=C/c1cc(C(=O)O)c2ccccc2n1	x	13µM*	u	14%	22%	10%
CCc1nc(Nc2ccc(OC)c(OC)c2)c2nnn(Cc3ccccc3Cl)c2n1	-63%	0%	13µM*	-15%	-13%	-10%
CCOCCn1c(=NC(=O)c2ccc(S(=O)(=O)N3CCOCC3)cc2)sc2cc(S(N)(=O)=O)ccc21	x	-1%	18µM*	3%	-5%	-20%
Cc1ccc(C(=O)OCC(=O)N2CCC(C)CC2)cc1S(=O)(=O)N1CCCCC1	x	17µM*	5%	3%	0%	3%
COc1ccc(NC(=O)Cn2c(SCc3ccc(C)cc3)nc3cccnc32)c(OC)c1	x	1.9µM*	x	x	x	x
COc1ccc(C(=O)/C(=C/c2cccs2)c2nc3ccccc3o2)cc1	-72%	-12%	u	3.5µM*	4µM*	u
CC(NC(=O)CCNC(=O)c1ccc(Br)cc1)c1ccc(S(N)(=O)=O)cc1 (configuration not stated)	x	-2%	u	3%	-3%	3%
CN(C)/C=N/c1ncc(C(=O)c2ccc(-c3ccccc3)cc2)s1	-24%	21µM*	u	-4%	-1%	-5%
Cc1ccc(NC(=O)c2cccc3c2C(=O)N(C2CCCCC2)C3)c(Cl)c1	x	-1%	-2%	2%	-2%	-2%
COc1ccc(S(=O)(=O)c2ccc(OC)cc2)cc1	-12%	0%	-11%	-5%	-3%	4%
CC1=C(C(=O)Nc2c(C)cc(C)cc2C)C2(CCN(C(C)C)CC2)OC1=O	x	1%	x	x	x	x
Cc1ccc(/C(N)=N/OC(=O)C23CC4CC(CC(C4)C2)C3)cc1	-15%	9.5µM*	u	u	24%	4%
CCOc1ccc(N2C(=O)CC(SCCN)C2=O)cc1 (configuration not stated)	11µM*	17µM*	u	2.2µM*	1.4µM*	u
O=C(N/N=C/c1ccc(C(F)(F)F)cc1)c1ccc(O)cc1	6%	11µM*	u	11%	16%	13%
CC1CCCC(NC(=O)c2ccc3c(c2)NC(=O)CS3)C1C (configuration not stated)	x	-3%	4%	-1%	-1%	0%
CCN(C(=O)c1ccccc1F)c1nc(-c2ccc(OC)cc2)cs1	x	8.5µM*	u	2µM*	3.2µM*	u
CSc1ccccc1OCc1cc(C(=O)N(C)Cc2ccc(C)o2)no1	x	17µM*	u	4µM*	u	u
